This note sets out measurements from PubChem BioAssay.

The nature of the experiment: small-molecule binders of probe aInhba, primary screen, biochemical, small-molecule microarray, 635/667 nm fluorescence (AID 1148).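 Further: score merges 667nm spot fluorescence with signal-to-noise for antibody binding to printed compounds.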 The following applies: higher = more signal.
In turn, `O=C1OCC=C[C@H]2OC34C=CCN(c5ccc(Cl)cc5)C(=O)[C@H]3N(CCCCCO)C(=O)[C@@H]4[C@@H]12` (some centres undefined) came in with a composite z-score of -0.128.
Take `CC(C)(C)OC(=O)CC[C@]1(C(=O)NCCN2CCOCC2)N=C(c2ccc(OCCCO)cc2)O[C@H]1c1ccccc1N=[N+]=[N-]`: the composite z-score turned out to be 0.367.
Regarding `COC(=O)C1(Cc2ccccc2)C=C2C(=C(c3ccccc3)C(=O)C2C)CN1` (centres undefined), the composite z-score was found to be 0.862.
Molecule `COc1cc(CO)cc(I)c1O[C@H]1C=C(C(=O)NCCO)C[C@@H](N(CC2CCCCC2)C(=O)c2ccc(C(F)(F)F)cc2)[C@@H]1O` returned a composite z-score of -0.0403.
`COc1ccc([Si](C)(C)[C@H]2[C@H](CCn3cc(CCO)nn3)O[C@@]3(C(=O)N(Cc4ccc(N5C(=O)c6cccc7cccc5c67)cc4)c4ccccc43)[C@@H]2C)cc1` came in with a composite z-score of -0.0933.
Under `CC=CC(O)C1C=CC2C(=O)N(C)C(=O)C2N1Nc1ccc([N+](=O)[O-])cc1[N+](=O)[O-]` (centres undefined) stands -0.128.
`COCCCNC(=O)[C@]1(Cc2ccccc2N=[N+]=[N-])N=C(c2ccc(OCCCO)cc2)O[C@@H]1c1ccccc1N=[N+]=[N-]` had a composite z-score of -0.0011.
In turn, `[N-]=[N+]=NCc1ccccc1C[C@@]1(C(N)=O)N=C(c2ccc(OCCCO)cc2)O[C@@H]1c1ccccc1CN=[N+]=[N-]` showed a composite z-score of -0.0418.
The value for `O=C1NC(=O)C2C1C=CC(C(O)c1ccc3c(c1)OCO3)N2Nc1ccccn1` (centres undefined) was -0.203; that for `O=C1C[C@]2(c3ccc([N+](=O)[O-])cc3)C(=O)N(Cc3ccccc3)c3cc(CO)ccc3[C@H]2N1CC12CC3CC(CC(C3)C1)C2` was -0.325.
As for `COc1cc2c(cc1OC)CN(C(=O)[C@H]1[C@@H]3C(=O)O[C@@H](c4ccccc4)[C@@H](c4ccccc4)N3[C@@H](c3ccc(OCCO)cc3)[C@]13C(=O)Nc1ccc(C#CCCO)cc13)CC2`, the composite z-score was found to be 0.659.
Consider `CC(C)NC(=O)[C@@]1(C)c2ccccc2C(=O)N(C(C)C)[C@H]1c1ccc(CO)cc1`, for which the composite z-score is -0.197.
For `C=CCC(OC(C)=O)[C@@H]1[C@@H](N(Cc2cc3ccccc3o2)C(=O)Cc2ccc(F)cc2)c2cc(OCCCO)ccc2N1C(=O)c1ccc2ccccc2n1` (some centres undefined), the composite z-score was -0.142.
`O=C1O[C@@H](c2ccccc2)[C@@H](c2ccccc2)N2[C@@H](c3ccc(O)cc3)[C@]3(C(=O)Nc4ccc(C#CCCO)cc43)[C@@H](C(=O)Nc3nc4ccccc4s3)[C@H]12`: the composite z-score amounted to 0.0471.
Under `C=C(CCCC)/C(=C/C[C@@H](OC(C)=O)c1ccc(CO)o1)c1cc(C(=O)OC)ccc1OC` stands -0.0405.
`O=C1OC[C@@H](c2ccccc2)N2CC(/C=C/c3ccccc3)=CC12` (some centres undefined) registered a composite z-score of -0.239.
Under `CCOC(=O)[C@H]1C/C=C/C[C@H](C(=O)OCC)C(=O)O[C@H]2[C@@H](OC)O[C@H](CO)[C@@H](OC(=O)CCc3ccccc3)[C@@H]2OC1=O` stands 0.788.
The molecule `[N-]=[N+]=Nc1ccccc1C[C@@]1(C(=O)O)N=C(c2ccc(OCCCO)cc2)O[C@@H]1c1ccccc1` yielded a composite z-score of 0.0633.
Molecule `CC(C)(C)N1CC=CC23O[C@@H]4C=CCOC(=O)[C@@H]4[C@H]2C(=O)N(CCCO)[C@@H]3C1=O` (some centres undefined) returned a composite z-score of -0.317.
Under `COC1(C)CN(Cc2ccccc2Br)[C@H](/C=C/c2ccccc2)[C@H](Cc2ccccc2)O1` (some centres undefined) stands -0.0719; under `O=C(N1CCCCC1)[C@@]1(Cc2ccccc2)COC(c2ccc(OCCCO)cc2)=N1`, 0.322; under `COC(=O)[C@@]1(Cc2ccc(F)cc2)[C@H]2c3cc(C(=O)N4CCCC4)n(CCc4c[nH]c5ccc(OC)cc45)c3C[C@H]2CN1C(=O)c1ccccc1`, 1.62.
In the case of `[N-]=[N+]=Nc1ccccc1[C@@H]1OC(c2ccc(OCCCO)cc2)=N[C@]1(CCS(=O)(=O)c1ccccc1)C(=O)NCCN1CCOCC1`, the composite z-score is 0.109.
The value for `CN1C(=O)C2C=CC(C(O)c3c(F)cccc3Cl)N(Nc3ccccc3)C2C1=O` (centres undefined) was 0.0374; that for `COC(=O)[C@@]1(Cc2ccccc2)[C@H]2c3cc(C(=O)N4CCCC4)[nH]c3C[C@H]2CN1C(=O)c1ccccc1` was 0.192; that for `NCCCCCCNC(=O)[C@H]1C[C@H]2C(=O)N[C@@H](Cc3ccccc3)C(=O)N2[C@H]1c1ccc(O)cc1` was 0.103.
`C[N+](C)(C)CCCC[C@@H]1NC(=O)[C@@H]2C[C@H](C(=O)O)[C@H](c3ccc(O)cc3)N2C1=O` gave a composite z-score of -0.103.
`C=C(CCCC)C(=O)CC[C@@H](OC(=O)c1cccnc1)c1ccccc1OCCO` had a composite z-score of -0.128.
Under `O=C1O[C@@H](c2ccccc2)[C@@H](c2ccccc2)N2[C@@H](c3ccccc3OCCO)[C@]3(C(=O)Nc4ccccc43)[C@@H](C(=O)NC[C@H](O)c3ccccc3)[C@H]12` stands -0.149.
